# Records with an inconclusive call do not appear. Some compounds were tested as several samples or in several runs, with calls that do not always agree. The source made the active and inactive calls. The calls were made as follows: active = hit-call score of the fitted dose curve at least 0.9, where 1 is the maximum; inconclusive = response in the unintended direction; inactive = score below 0.9.
# Target: human CYP19A1, CYP19A1 (gene 1588) (UniProt P11511)
# Assay: NVS_ADME_hCYP19A1: NovaScreen (NVS) CYP450-related Enzyme Activity (ADME) Assay for human CYP19A1 (AID 2283098);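 as to AC50: potency for inhibitors seen as loss of fluorescent enzyme signal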
# Procedure: NVS_ADME_hCYP19A1 is a biochemical, single-readout assay that uses extracted gene-proteins in a cell-free assay. Measurements were taken 0.5 hour after chemical dosing in a 384-well plate.NVS_ADME_hCYP19A1 is one of one assay component(s) measured or calculated from the NVS_ADME_hCYP19A1 assay. It is designed to make measurements of enzyme activity, a form of enzyme reporter, as detected with fluorescence intensity signals by Fluorescence technology.Data from the assay component NVS_ADME_hCYP19A1 was analyzed into 1 assay endpoint. This assay endpoint, NVS_ADME_hCYP19A1, was analyzed in the positive analysis fitting direction relative to Acetonitrile as the negative control and baseline of activity. Using a type of enzyme reporter, loss-of-signal activity can be used to understand changes in the enzymatic activity as they relate to the gene CYP19A1. Furthermore, this assay endpoint can be referred to as a primary readout, because this assay has produced multiple assay endpoints where this one serves a enzymatic activity function. To generalize the intended target to other relatable targets, this assay endpoint is annotated to the cyp intended target family, where the subfamily is steroidogenesis-related.
# Binding assays used specific radioligands (tritiated, iodinated) with non-radioactive competitive displacement ligands in agonist or antagonist protocols (as indicated) and various reference compounds and inhibitors to titrate specific binding to receptors and transporters. Most enzyme assays (CYPs, kinases, phosphatases, proteases, HDACs) used recombinant protein and specific substrates (fluorescence mostly, some colorimetric and radioactive) and inhibitors, followed by a biochemical separation of substrate and product. All assays for the biochemical HTS were initially run in duplicate at a single concentration (10 uM for CYP450 assays and 25 uM for all others). […] Each assay was run with positive and negative controls, and concurrent controls on every plate. The follow-up (secondary) screen tested active chemical-pairs in concentration series, as well as a few additional assays not tested in the primary screen, some selected negative inactives, and several cases re-run in the concentration series for confirmatory purposes.
# Sequence of human CYP19A1, CYP19A1 (gene 1588) (P11511 whole entry, looked up): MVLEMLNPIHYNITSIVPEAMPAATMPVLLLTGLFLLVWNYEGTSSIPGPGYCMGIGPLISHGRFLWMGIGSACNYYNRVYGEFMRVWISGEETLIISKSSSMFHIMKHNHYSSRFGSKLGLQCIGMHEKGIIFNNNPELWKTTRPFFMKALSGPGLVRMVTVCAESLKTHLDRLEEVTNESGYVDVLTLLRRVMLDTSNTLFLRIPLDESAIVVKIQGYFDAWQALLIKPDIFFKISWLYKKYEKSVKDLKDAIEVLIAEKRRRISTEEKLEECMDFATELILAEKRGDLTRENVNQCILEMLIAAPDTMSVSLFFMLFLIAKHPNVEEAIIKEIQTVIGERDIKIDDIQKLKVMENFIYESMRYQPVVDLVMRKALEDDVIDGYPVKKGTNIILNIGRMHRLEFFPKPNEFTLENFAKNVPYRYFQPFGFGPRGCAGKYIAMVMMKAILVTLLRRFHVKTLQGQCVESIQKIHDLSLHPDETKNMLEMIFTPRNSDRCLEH
Structure (SMILES),outcome,AC50
COc1ccc(C(c2ccc(OC)cc2)C(Cl)(Cl)Cl)cc1,inactive,3.76 µM (active)
CCCCC(CC)COC(=O)c1ccccc1C(=O)OCC(CC)CCCC (stereo not drawn),–,3.05 µM (active)
CCCC1COC(Cn2cncn2)(c2ccc(Cl)cc2Cl)O1 (stereo not drawn),–,2.04 µM (active)
COP(N)(=O)SC (stereo not drawn),inactive,–
CO/C=C(/C(=O)OC)c1ccccc1Oc1cc(Oc2ccccc2C#N)ncn1,inactive,–
COC(=O)N(OC)c1ccccc1COc1ccn(-c2ccc(Cl)cc2)n1,inactive,–
CCNc1nc(Cl)nc(NC(C)C)n1,inactive,–
CCOP(=S)(OCC)SCn1c(=O)oc2cc(Cl)ccc21,inactive,–
CCCCOC(=O)c1ccccc1C(=O)OCCCC,inactive,–
C#CCOS(=O)OC1CCCCC1Oc1ccc(C(C)(C)C)cc1 (stereo not drawn),inactive,–
CC1COC(Cn2cncn2)(c2ccc(Oc3ccc(Cl)cc3)cc2Cl)O1 (stereo not drawn),–,0.706 µM (active)
CON(C)C(=O)Nc1ccc(Cl)c(Cl)c1,inactive,–
CCOC(=O)CC(SP(=S)(OC)OC)C(=O)OCC (stereo not drawn),inactive,–
O=C(Nc1ccccc1)Nc1ccnc(Cl)c1,inactive,–
N#CC(CCc1ccc(Cl)cc1)(Cn1cncn1)c1ccccc1 (stereo not drawn),inactive,–
Oc1ccccc1-c1ccccc1,–,4.05 µM (active)
CNC(=S)S,inactive,–

# Reference: PubChem BioAssay (EPA / NIEHS)
